Bioassay records as filed in PubChem.
Only a selection was taken, and hits are over-represented in it overall.
Dicer inh = inhibitors of Dicer pre-microRNA processing, primary screen, biochemical, cat-ELCCA, chemiluminescence. cat-ELCCA pre-miR-21 Dicer processing; hits give high values. hit rate 6% among 47,000. z-score at 25 µM. Endoribonuclease Dicer (Homo sapiens), Q9UPY3; in the data active means z-score above about 3, passing the limit was not always enough;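 further: plate controls were vehicle for no effect and no enzyme for full effect; higher signal means more uncleaved substrate so more Dicer inhibition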
* = called active by the depositor.

What do the screens show for `O=C(NNc1ccc(Cl)c(Cl)c1)c1ccccc1NC(=O)c1cccnc1Oc1ccccc1`?
Dicer inh: -0.79

How did Cc1nnc(SCC(=O)Nc2ccc(F)c(Cl)c2)s1 do in these assays?
Dicer inh: -0.78

How did O=C1C=CC(=O)C(CCCCCCC2=CC(=O)C=CC2=O)=C1 do in these assays?
Dicer inh: 1.18

How did O=C(CCc1nc(-c2ccc(Cl)cc2)no1)NNS(=O)(=O)c1cc(Cl)c(Cl)cc1Cl do in these assays?
Dicer inh: 0.83

What do the screens show for `CC(C)(C)/C=N/NC(=O)CNS(=O)(=O)c1cccc2nsnc12`?
Dicer inh: -0.72

What do the screens show for `Cc1ccc(Sc2cc(N3CCOCC3)c(C)cc2[N+](=O)[O-])cc1`?
Dicer inh: -1.25

How did O=C(O)c1ccccc1N1C(=O)C2C3c4ccccc4C(c4ccccc43)C2C1=O (stereo unspecified) do in these assays?
Dicer inh: 4.62*

How did CCC1C2=C(CC(C)(C)CC2=O)Nc2c1c(C)nn2-c1ccccc1 (stereo unspecified) do in these assays?
Dicer inh: -2.63

What do the screens show for `CC(=O)/C(N=Nc1c(F)cccc1F)=C(\C)O`?
Dicer inh: 3.35*

Results for CN(C)c1ccc(/C=C/c2nc3ccccc3c(=O)[nH]2)cc1 ?
Dicer inh: 5.45*

What do the screens show for `O=S(=O)(Cc1ccccc1)c1ccc(Cl)cc1`?
Dicer inh: 0.84

What do the screens show for `CC(=O)Nc1nc2ccc(NC(=O)c3sc4ccccc4c3Cl)cc2s1`?
Dicer inh: 0.3

How did O=c1oc(-c2ccc(Cl)cc2)nnc1-c1ccccc1 do in these assays?
Dicer inh: -0.07

Results for O=C(COc1ccc(Cl)cc1)CC(=O)c1ccc(Cl)cc1 ?
Dicer inh: 0.1

Results for Cc1cc2n(n1)C(c1ccccc1Cl)Nc1c(C)cccc1-2 (stereo unspecified) ?
Dicer inh: 5.93*

What do the screens show for `CC(=O)Nc1c(C(C)(C)C)nn2c(C)cc(C(F)(F)F)nc12`?
Dicer inh: 0

How did C=CCN1C(=O)C2(/C(=C(/O)c3ccc(OC)cc3)C(=O)C(=O)N2CCCOC)c2ccccc21 (stereo unspecified) do in these assays?
Dicer inh: 3.23*

Results for CCOC(=O)c1cc2c(NC(=O)c3ccc(OC)cc3)c(C(=O)OCC)sc2nc1C(F)(F)F ?
Dicer inh: 0.26

Results for CC(C)(C)NC(=O)NNc1nc2ccc(Cl)cc2s1 ?
Dicer inh: 3.71*

What do the screens show for `ON/C=N/c1nc2c(s1)CCc1ccccc1-2`?
Dicer inh: 2.28

How did CC1=C(C(=O)OC2CCCC2)C(c2ccccc2)C2=C(CC(c3ccccc3)CC2=O)N1 (stereo unspecified) do in these assays?
Dicer inh: 3.14*

How did Cc1ccc(Cl)c2c1NC(=O)C2(O)CC(=O)c1ccccc1 (stereo unspecified) do in these assays?
Dicer inh: 0.41

Results for CCOC(=O)c1cc(C)n(-c2cc(C(F)(F)F)cc(C(F)(F)F)c2)n1 ?
Dicer inh: 2.95

How did CC(C)c1ccc(OCCN2CCNCC2)cc1 do in these assays?
Dicer inh: -0.04

How did C=CCN=C1NC(=O)C(CC(=O)Nc2ccc(Cl)cc2)S1 (stereo unspecified) do in these assays?
Dicer inh: -0.91

Results for COc1ccc2c(=O)c(Oc3ccccc3Br)coc2c1 ?
Dicer inh: 4.66*

Results for Nc1nnc(SCC(=O)n2c3c(c4ccccc42)CCCC3)s1 ?
Dicer inh: -0.12

How did CCCSc1nnc2c(n1)OC(C)=Nc1ccc(Br)cc1-2 do in these assays?
Dicer inh: 3.7*

What do the screens show for `NNC(=S)Nc1cc(C(F)(F)F)ccc1Cl`?
Dicer inh: 1.88

Results for Cc1ccc(-c2noc(-c3ccco3)n2)cc1 ?
Dicer inh: 0.03

Results for O=c1cc(C(F)(F)F)nc2c(-c3ccccc3)c(C(F)(F)F)[nH]n12 ?
Dicer inh: -0.67

Results for C=CCOC(=O)C1=C(C)NC2=C(C(=O)CCC2)C1c1cc(Br)c(O)c(OCC)c1 (stereo unspecified) ?
Dicer inh: 2.74

Results for C/S(=N\S(=O)(=O)c1ccccc1)c1ccccc1 (stereo unspecified) ?
Dicer inh: 0.38

What do the screens show for `CC(C(=O)NNS(=O)(=O)c1ccc(Cl)cc1)n1nnc(-c2cc(C(F)(F)F)cc(C(F)(F)F)c2)n1` (stereo unspecified)?
Dicer inh: -0.42

How did COc1ccc(CN2COc3ccc(F)cc3C2)cc1 do in these assays?
Dicer inh: 0.47

What do the screens show for `Cc1cc2c(cc1C)[n+](C)cn2CC(O)COc1cccc(Cl)c1` (stereo unspecified)?
Dicer inh: -0.27

Results for Cn1ncc(Br)c1NC(=O)c1ccccc1 ?
Dicer inh: 0.45

Results for O=C(c1ccccc1)n1ccc(-c2cccs2)n1 ?
Dicer inh: -3.12

What do the screens show for `COCCOC(=O)C1=C(C)NC2=C(C(=O)CC(c3cccs3)C2)C1c1cccs1` (stereo unspecified)?
Dicer inh: 0.82

How did CC1CN(c2ncnc3scc(-c4ccccc4)c23)CC(C)O1 (stereo unspecified) do in these assays?
Dicer inh: -1.01

Results for CCOc1ccc2[nH]c(C)c(CN3CCCC3)c(=O)c2c1 ?
Dicer inh: 0.61

What do the screens show for `O=C1/C(=C\c2cccs2)N=C(c2ccccc2)N1Cc1ccc(Cl)cc1`?
Dicer inh: -0.52

Results for O=C1CC(c2ccc(Cl)cc2)c2ccc3ccccc3c2N1 (stereo unspecified) ?
Dicer inh: 0.16

Results for COc1cccc(O)c1C1=Nc2ccccc2SC(c2ccccc2)C1 (stereo unspecified) ?
Dicer inh: -0.3

How did COC(=O)c1sc(SC)c2c1CC(C)(C)C/C2=N/O do in these assays?
Dicer inh: -0.85

Results for c1ccc(Cc2noc(-c3ccccc3)n2)cc1 ?
Dicer inh: 1

How did CCOC(=O)c1c(C)nn(-c2ncccc2NC(=S)NC(=O)c2ccccc2)c1C do in these assays?
Dicer inh: -0.72

How did CCOC(=O)c1cnc(C(F)(F)F)nc1Oc1ccccc1 do in these assays?
Dicer inh: 0.7

What do the screens show for `Cc1ccc(C(=O)CSc2nnc(-c3ccccc3Br)n2C)cc1`?
Dicer inh: 1.57

Results for COC(=O)C1=C(C)NC2=C(C(=O)CCC2)C1c1ccccc1N1CCOCC1 (stereo unspecified) ?
Dicer inh: -1.48

Results for Cc1ccc(N2C(=O)c3oc4ccccc4c(=O)c3C2c2ccc(O)cc2)nc1 (stereo unspecified) ?
Dicer inh: 4.36*

What do the screens show for `CC(=O)/C(=C\N=S(C)(=O)c1ccc(Cl)cc1)S(=O)(=O)c1ccc(Cl)cc1` (stereo unspecified)?
Dicer inh: -1.39

How did C=CCN(C(=O)c1cccc(Cl)c1)c1ccccc1C(=O)NCC(=O)OCC do in these assays?
Dicer inh: -0.29

What do the screens show for `COC(=O)c1ccccc1NC(=S)OC`?
Dicer inh: 0.06

Results for Cc1ccc(NC(=O)CCC(=O)O)cc1 ?
Dicer inh: -0.07

How did CC(C)(C)OC(=O)C(C)(C)S(=O)(=O)c1ccc(C(F)(F)F)cn1 do in these assays?
Dicer inh: -0.91

How did O=S1(=O)/N=C(/O)c2ccccc2Sc2ccccc21 do in these assays?
Dicer inh: 3.47*

Results for S=c1[nH]nc(-c2ccccc2Cl)n1C1CCCCC1 ?
Dicer inh: 0.48
